According to the supplement of paper PMC11417369:
Whole data set: some 25,000 sequences, median “ln(normalized median fluorescence intensity)” near 6.7, cut for the highest 2% near 10. Only a selection was taken, and the highest values are over-represented in it overall.

These sequences were tested on PfHDP1 homeodomain (GST-tagged) (assay: gcPBM binding intensity (ln(normalized median fluorescence intensity)); higher = stronger DNA binding).
How it was run: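 GST-fused DNA-binding domains of P. falciparum, expressed in E. coli, were applied at about 25 μg on average for 1 h to an Agilent 4 × 180k array of primer-extended double-stranded 36-bp intergenic genomic probes and negative controls. Binding intensity is the highest Masliner-normalised natural-log median intensity across replicate spots of either probe orientation, measured with Alexa488 anti-GST antibody and a 488 nm scan.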

| Sequence | gcPBM binding intensity (ln) |
| --- | --- |
| TTTATGACTTGAAAAAGTACACATATATTTATGCAA [XGTACX_site5451] | 6.31 |
| TTTTTTTTTTTTTGCACACACCATATTTATAGAAAT [CACACA_site5772] | 9.04 |
| AATAAATTAAAACAGGTGCACTATATTACACACGCT | 9.7 |
| TATTAACACTTTATAGAAACAAAAAAATAAGCAAAA [XGTACX_negctrl_site295] | 6.79 |
| GAAAAATTAAAAATAACACACACATATATATATTTA [CACACA_site8896] | 6.38 |
| AATATAATATAATGCACACATAAAACAAAAAAAAAA [CACACA_site3012] | 10.2 |
| ACACATACACATTAGGTGCACATAATTCAATATTAC [GTGCAC_site9862] | 10.6 |
| AATATTATTATTATTACACACACAATTATATTTACC [CACACA_site8061] | 6.61 |
| AAAATTTAATATAATGCACACATAAAACAAAAACAA [CACACA_site8071] | 9.14 |
| ATTCTATTATCCTTTGCACACAAAATAAATGAAAAA [CACACA_site3030] | 9.63 |
| AAAAAAAATGGATGATCACACACTTCATAAAAATTG [CACACA_site2213] | 6.14 |
| AATATACAAAATAAATAAAATATATATATATATATA [CACACA_negctrl_site216] | 9.24 |
| TAAAGGAAATAAAAAACATGCAAATATGAAATATAT [TGCATGCA_site745] | 6.74 |
| TAAATGTCCTTATTTGCACACACACCCATAAGAAAT [CACACA_site3185] | 10.4 |
| TTACACATGTATTTGGTGCATGTTGTTAACAAAATA | 9.83 |
| ACTGAAAAAAGAAATACACACATTCTGGATCATATA [CACACA_site3860] | 6.47 |
| AAAATAAGTAATTACTAATATATAAATTAATAATTA [CACACA_negctrl_site1602] | 5.84 |
| ATAATAATAATAAAAAGTACATTTAATTATATAGAA [XGTACX_site7742] | 6.51 |
| TGAATAAATATATATACACACCCATATATATATATA [CACACA_site8833] | 9.21 |
| TATATATATATATATATATATATGTATGTGCATTTA [TGCATGCA_negctrl_site53] | 11.2 |

| Sequence | gcPBM binding intensity (ln) |
| --- | --- |
| AATCAAAGTAATTTAACACACAATTTTAATACTGTT [CACACA_site7169] | 6.23 |
| TTATATTTTAAGAAATGTACATGATATAATTATCAA [XGTACX_site8693] | 6.39 |
| TATCGAGCCATTTTTACATGCAATTATACATAATTT [TGCATGCA_site987] | 6.73 |
| TAAATATATATATATTGTACAAAACAAATGTGAATT [XGTACX_site696] | 7.1 |
| ATAATGTATATTATTGCACACATATATAAAATTATG [CACACA_site8280] | 10.5 |
| TTTTTCTTTCTCTATTGTACACATGGAAACACATAA [XGTACX_site4601] | 7.56 |
| CATATATACAGTAACACACACAAAAAAATATGAATA [CACACA_site3996] | 6.91 |
| TTAACATCAAAATATGCACACAAACAATTAGCGGTA [CACACA_site8801] | 9.76 |
| TTTTTTTTTTATTTTGCACACTTCTAATTTAGTTGT [CACACA_site3429] | 10.7 |
| ATATATATATATATAGTGCACATTTATATAATTATT | 10 |
| TAAGTGCATGAGATATGTACATATATAAAATATATA [XGTACX_site3294] | 9.2 |
| TTCTTTGTAGTATATTAACACACAACTGTTTATAAT [CACACA_site9305] | 6.67 |
| ATATTTTTATATAATGAACACACATATTATATCATT [CACACA_site8446] | 6.22 |
| ATTTATATGCACCATTGTACGTTTTATAAAGTTTGG [XGTACX_site3755] | 10.5 |
| TTTTTTTTTAATCATGCACACTGTTAAAAGAATAAA [CACACA_site4817] | 8.29 |
| TATGAAAATATATATTGTACAGAATCTATAAAAAAT [XGTACX_site8030] | 6.39 |
| TTGCATTAATTTATGTGTACATATAAATTTTTATTT [XGTACX_site3060] | 6.94 |
| CCTTGTCTTTTTTTTTTTTTTTTTTCTTCTTATTTT [GTGCAC_negctrl_site523] | 6.24 |
| GAAAACGTTTGAAGTTGTACATATGTATAAAAAGAA [XGTACX_site2304] | 7.74 |
| CTTGTCATTTTGCACACACACATGTATAGGTTATTA [CACACA_site7431] | 10.9 |

| Sequence | gcPBM binding intensity (ln) |
| --- | --- |
| AATTCTTTATTATATGCACACGTACATATAATATAT [CACACA_site8621] | 9.66 |
| ATATTTATACTATACACACCCAATTTAAAAAAAAAT [CACACA_site1163] | 7.11 |
| TTTTTTTTTTATTAATGTACAAGATATATAATGTTA [XGTACX_site4809] | 6.16 |
| TTTGTTATATTTAATACACACATATTATAAACACAT [CACACA_site7703] | 6.88 |
| CATTAATAAAAAAAAAGTACAAAAAATATATATATT [XGTACX_site2091] | 6.88 |
| ATGTTCATTATATGCACACATATATATAAATGTAAT [CACACA_site2908] | 10.2 |
| ATATATATTATGTGTGTGCACTTTTGTTATTATTAT | 9.03 |
| ATATATGTATGTTAGACACACATATTATAATATGTT [CACACA_site116] | 6.5 |
| GTGCAAAATATTTTTACACACAAATTTTTACAACAG [CACACA_site3357] | 8.07 |
| ACACAAAACAAAAAGGTGCTGTATAAATGGGTGTAT [GTGCAC_site9905] | 7 |
| TTCCCAACATGATATTGTACATTTAATTATAATTAA [XGTACX_site7029] | 7.08 |
| ATGTAAAACATAAAATGTACATATTATACAAACTAT [XGTACX_site5797] | 6.87 |
| TTGTTCGATATATGCACACAGTTTTGTTATTTTTCC [CACACA_site4972] | 9.91 |
| TAGATAAAATGAACATGTACTCATCTTAATATATAT [XGTACX_site34] | 6.23 |
| AAAAAAGATAATTATGCACACACACCCACCCACCCA [CACACA_site8825] | 9.38 |
| ATATATATATATAGTGCACACTTAAGAATATAAAGA [CACACA_site4771] | 10.3 |
| TACGTAATAATATGCACACAAATAAACTTTATAAAT [CACACA_site3501] | 9.89 |
| CACATATATATGTGTGCATGTTGTATTATATATTTA [TGCATGCA_site632] | 8.72 |
